# Most compounds without a hit are left out; they make up all but 1.5% or so of the library.
# miR-122 sensor: miR-122 Renilla sensor signal increase in Huh7, primary screen, miR-122 inhibitor project, cell-based, single point, plate reader | hit rate 0.3% among 340,000 | AID 602342, 2012 | Huh7 miR-122 Renilla luciferase sensor, 48 h; neutral wells = 0, positive control = 100 | activation (reporter increase), % at 12.5 µM;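 active = mean replicate activation score at least 90 and every replicate individually at or above 90; inconclusive = only one of the two criteria met; inactive = neither criterion met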;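 note: higher luciferase means less miR-122 activity so hits act as miR-122 inhibitors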
# MLL AF4-AF9 inh: inhibitors of AF4 peptide binding to AF9, primary screen, biochemical, AlphaScreen, biotin-AF4 peptide, FLAG-AF9, single point; Protein AF-9 (Homo sapiens), P42568; hit rate 0.47% among 350,000; inhibition, % at 10 µM;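 active = every replicate reaching a set inhibition limit, whatever the replicate mean, cut at about 25% in these data; inconclusive = mean inhibition reaches that limit but some replicates miss it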
# CASP6 VEID inh: human caspase-6 inhibitors, primary screen, biochemical, VEID-R110 fluorescence, single point, set 2. hit rate 0.53% among 350,000. purified caspase-6, Z-VEID-R110 cleavage fluorescence. inhibition, % at 12.5 µM. AID 686996, 2013;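 active = mean inhibition across replicates at least about 35%, with every replicate also reaching that limit, limit read from the data; inconclusive = only one of the two criteria met; inactive = neither criterion met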
# RAD52 anneal inh: RAD52 DNA annealing inhibitors, primary screen, biochemical, FRET, single point, set 2; DNA repair protein RAD52 homolog (Homo sapiens), P43351; recombinant RAD52 DNA annealing, FRET fluorescence; inhibition, % at 18.7 µM; hit rate 0.46% among 360,000; AID 651710, 2012;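 active = every replicate showing at least 50% inhibition; inconclusive = mean inhibition at least 50% but not in every replicate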
# NSD2 HMT inh: NSD2 histone methyltransferase inhibitors, primary screen, biochemical, AlphaScreen, single concentration, set 2 | NSD2 peptide methylation, 120 min | hit rate 0.54% among 310,000 | Histone-lysine N-methyltransferase NSD2 (Homo sapiens), O96028 | inhibition, % at 12.5 µM; in the data active = inhibition above about 50%
# DNA binder FP: DNA-binding compounds via dye displacement, dose response, artefact control for RAD52 inhibitor project, biochemical, fluorescence polarization, cherry-pick. shares compounds with RAD52 anneal inh. Salmon sperm DNA/acridine orange FP displacement. AC50, µM. hit rate 8% among 1,000;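 active = fitted half-maximal concentration for signal loss at or below twice the highest dose tested, in every separate run, actives reach about 64 µM in these data; inconclusive = runs disagree, or flat partial signal loss, or poor fit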
# Hits are given with their value; 0 = inactive; ? = inconclusive; - = no result given.
SMILES,miR-122 sensor,MLL AF4-AF9 inh,CASP6 VEID inh,RAD52 anneal inh,NSD2 HMT inh,DNA binder FP
Cc1ccc(F)cc1-c1cc2nc(NCCCN(C)C)n(C)c(=O)c2s1,0,0,0,56,0,0
CCS(=O)(=O)N1CCCCN2[C@@H](CO)[C@@H](c3ccc(C#Cc4ccccc4OC)cc3)[C@@H]2C1,0,0,0,0,-,-
CN(C)CCNc1ncnc2ccccc12,0,-,0,0,0,-
CC(=O)Nc1cc(-c2cccc(C(=O)NCCN(C)C)c2)cn2c(-c3ccc(S(C)(=O)=O)cc3)cnc12,0,0,0,92,0,0
CCCN1[C@@H]2Cn3c(ccc(/C=C/c4ccccc4)c3=O)[C@H]1[C@@H](C(=O)NCc1ccccn1)[C@@H]2CO,0,0,0,0,-,-
CCN1/C(=C/c2sc(-c3ccccc3C)c[n+]2C)Sc2ccccc21,-,0,0,69.5,0,0
CCN(Cc1ccncc1)Cc1ccc(OC)cc1OC,0,0,0,99,0,0
COc1cc(-c2ccc(N3C(c4ccsc4)=Cc4ccc(F)cc4C3c3c[nH]c4ccc(C#N)cc34)cc2)cc(OC)c1OC (configuration not stated),-,0,0,71,-,0
CCOC(=O)CCc1c(C)nc(SCC(=O)O)c(C#N)c1C,0,-,-,-,0,-
C[n+]1ccccc1COc1ccc(C(C)(C)C)cc1,-,0,0,99,0,0
CN1[C@@H]2Cn3c(ccc(C4=CCCC4)c3=O)[C@H]1[C@@H](C(=O)N1CCOCC1)[C@@H]2CO,0,0,0,0,-,-
CC(=O)c1ccc(-c2cnc3c(NC=O)cc(-c4ccc(N5CCN(C)CC5)cc4)cn23)cc1,-,0,0,67,0,0
CCOc1cc(S(=O)(=O)NCCN2CCOCC2)c(C)cc1C,?,-,-,-,0,-
O=C(C[C@H]1CC[C@H]2[C@@H](COC[C@@H](O)CN2C(=O)c2ccccc2)O1)NC1Cc2ccccc2C1,0,0,0,0,-,-
C[C@H](CO)N1C[C@H](C)[C@@H](CN(C)CC2CC2)Oc2c(NC(=O)Nc3ccc(F)cc3)cccc2C1=O,0,0,0,0,-,-
O=C1c2ccccc2C(=O)c2c(NCCCN(CCO)CCO)cccc21,0,?,0,93.1,0,4.26µM
COCC(=O)Nc1ccc2c(c1)C(=O)N(C)[C@H]1CC[C@H](CC(=O)NCc3ccc(OC)cc3)O[C@H]1CO2,0,-,-,-,-,-
Cc1c(OCC(=O)NC2CC(C)(C)NC(C)(C)C2)ccc2c1oc(=O)c1ccccc12,0,0,0,71.9,0,0
CCSc1ccc(-c2cc(NC=O)c3ncc(-c4cccc(C(=O)NCCN(C)C)c4)n3c2)cc1,0,43,0,66,0,0
C/C(=N\NC(=O)c1nnn(-c2nonc2N)c1CN1CCC(C)CC1)c1ccc(Br)cc1,0,0,0,72.0,0,0
CN(C)CCCNc1ncnc2sc(-c3ccccc3)cc12,0,0,0,67.7,-,?
Cc1cc2cc(CNC(=O)NC3CCCCC3)ccc2n1C,0,0,0,66,-,0
CCN(CC)CCCN(C(=O)c1ccco1)c1nc(-c2ccc(C)cc2)cs1,0,0,0,52,0,0
O=C1CCc2ccccc2O1,0,0,0,0,-,-
CCOc1cc2c(cc1OCC)C(c1ccc(F)cc1)NCC2 (configuration not stated),0,-,0,0,0,-
SMILES,miR-122 sensor,MLL AF4-AF9 inh,CASP6 VEID inh,RAD52 anneal inh,NSD2 HMT inh,DNA binder FP
COc1ccc(OCC(=O)Nc2c(C(=O)N3CCN(C)CC3)oc3ccccc23)cc1,0,0,0,0,0,-
CC(=O)Nc1cc(-c2cccc(C(=O)NCCN(C)C)c2)cn2c(-c3ccccc3)cnc12,-,0,0,90,0,0
Cc1noc(C)c1NC(=O)N(C)C[C@H]1OCCCC[C@@H](C)Oc2ccc(NS(=O)(=O)c3ccc(Cl)cc3)cc2C(=O)N([C@H](C)CO)C[C@H]1C,0,0,0,0,-,-
Cc1ccc(-c2nc(NCCN(C)C)c3ccccc3n2)cc1,0,0,0,71.2,0,0
O=C(CNC1CCCC1)Nc1ccc(N2CCCCCC2)cc1,-,44,0,78,-,0
CO[C@H]1CN(C)C(=O)c2ccc(NC(=O)Nc3ccc(Cl)c(Cl)c3)cc2OC[C@H](C)NC[C@H]1C,0,0,0,0,-,-
C[C@@H]1CNCCN1c1ccc(N2CCS(=O)(=O)CC2)c(C#N)c1,-,-,0,55,-,0
CN(C1=C(N2CCCCC2)C(=O)c2ccccc2C1=O)c1ccccc1,0,-,-,-,0,-
CCCN(C)C[C@H]1OCCCC[C@@H](C)Oc2ccc(NC(=O)CCC(F)(F)F)cc2C(=O)N([C@H](C)CO)C[C@@H]1C,0,-,-,-,-,-
CN(C)C(=O)C[C@@H]1C=C[C@H](NC(=O)C2CCOCC2)[C@H](CO)O1,-,0,-,-,-,-
Cc1nc(N=C(N)N)nc2ccccc12,-,0,0,61.5,0,0
CCC(=O)N(C)C[C@H]1Oc2cc(-c3ccccc3)ccc2S(=O)(=O)N([C@@H](C)CO)C[C@H]1C,0,0,0,0,-,-
CCc1nc2ccc(C(=O)NCCOc3ccc(OC)cc3)cn2c1N(C)Cc1ccc(N(C)C)cc1,0,0,0,0,0,-
NCc1cc2c3c(c1)CCCN3CCC2,-,51,0,80,0,?
CCNC(=O)/C(C#N)=C/c1c(N2CCCCCC2)nc2c(C)cccn2c1=O,0,0,0,95,0,0
Nc1ccc2nc(-c3ccc(Cl)cc3)[nH]c2c1,0,?,0,51,-,0
COc1ccc(CCNc2c3ccccc3nc3ccccc23)cc1OC,0,0,0,83.4,0,0
CN1C(=O)c2cc(NC(=O)c3cncs3)ccc2OC[C@H]2O[C@@H](CC(=O)Nc3ccccc3F)CC[C@@H]21,0,0,-,-,-,-
C[C@@H]1CN([C@H](C)CO)S(=O)(=O)c2ccc(-c3ccccc3)cc2O[C@H]1CN(C)C,0,0,0,0,-,-
Cc1cc(C)c2nc3nc(C)c(C)cc3c(N)c2c1,0,0,0,91.1,0,61.8µM
Cc1ccc(C)c(OCCCCN2CCCCC2)c1,0,0,0,0,0,-
N#Cc1ccc(N)cc1OCCCN1CCCCC1,0,0,0,86,0,0
CC(C)NC(=O)N(C)C[C@H]1Oc2c(NC(=O)c3cnccn3)cccc2C(=O)N([C@H](C)CO)C[C@@H]1C,0,0,0,0,-,-
CCc1ccc(Nc2n[n+](-c3ccccc3)c(-c3c(Cl)cccc3Cl)s2)cc1,-,-,-,0,-,-

# Screens as filed in PubChem.
